# Results reported in PubChem BioAssay AID463173 (ICCB-Longwood Screening Facility, Harvard Medical School, 2010).
# Hit rate of the full screen: of about 52,000 compounds, about 4,300 (8.3%) were called active. The entries come from a sample that favours actives as a whole. A number with no mark means an inactive call. No stated cut-off is given here; in the data, active means survival mostly below about 52% (no sharp cut-off); inactive means mostly above about 56%.
# System: DeltatarO mutant
# Experiment: S. aureus survival, RN4220 and DeltatarO strains – OD600, teichoic acid synthesis inhibitors, primary screen (AID 463173)
# Details: S. aureus RN4220 wild type/DeltatarO growth, OD600, 18 h, active compounds read low, screened at 18.75 µg/mL (by protocol)
row,SMILES,survival
1,CCC(=O)N1c2nc(C(C)C)nn2C2(CCCCC2)[C@@H]2CCCC[C@@H]21,81%
2,Cc1cccc(NC(=O)CSc2nc3c(oc4ccccc43)c(=O)n2C(C)C)c1,63%
3,CCOc1ccccc1NC(=O)CSc1nc2c(c(=O)[nH]1)CCC2,101%
4,CCc1ccc2oc(-c3cc(NC(=O)c4cccnc4)cc(C)c3O)nc2c1,65%
5,COC(=O)c1ccccc1NC(=O)c1ccc2c(Cl)c3c(nc2c1)CCCC3,80%
6,COc1cccc(-c2nc(S(=O)(=O)c3ccccc3)c(N3CCCCC3)o2)c1,61%
7,CCCNC(=O)C1CCC(Cn2c(=O)c3sccc3n(CC(=O)N3CCCC3)c2=O)CC1 (configuration not stated),67%
8,CC1CCN(C(=O)Cn2c(SCC(=O)Nc3ccc(F)cc3)nc3ccccc32)CC1,96%
9,Cc1oc(-c2ccccc2F)nc1CSCC(=O)NCCc1ccccc1,94%
10,CCOc1ccc2nc(Cl)c(C3CC(c4ccc(C)cc4)=NN3C(=O)CCC(=O)O)cc2c1 (configuration not stated),50%
11,Cc1ccc(NC(=O)Cn2cc(C(=O)C3CCCCC3)c3ccccc32)cc1,62%
12,Cc1ccccc1NC(=O)CSc1nc2c(c(=O)n(C)c(=O)n2C)n1Cc1ccccc1F,56%
13,COc1ccc(C2CC(=O)c3cnc4c(-c5ccc(F)cc5)c(C)nn4c3C2)cc1OC (configuration not stated),80%
14,Cc1ccc(Nc2nc(N)nc(CSc3nc4ccccc4s3)n2)cc1,25% (active)
15,CCC1Oc2ccc(C)cc2N(CC(=O)NCc2ccc(OC)cc2)C1=O (configuration not stated),39% (active)
16,CCN(C(=O)c1ccc(C(=O)N(CC)c2ccccc2C)cc1)c1ccccc1C,68%
17,Cc1cccc(NC(=O)CSc2nnc3scc(-c4ccccc4)n23)c1,40% (active)
18,CCc1ccc(CNC(=O)C2CCN(C(=O)N3CC(CC)Oc4ccc(C)cc43)CC2)cc1 (configuration not stated),55%
19,Cc1cccc(-c2nc(SCC(=O)Nc3ccc4c(c3)OCCO4)c(-c3ccccc3)[nH]2)c1,58%
20,CCCOc1ccc(-c2nc(N3CCC(C)CC3)c3ccccc3n2)cc1,-1% (active)
21,COc1ccc(S(=O)Cc2ccc(C(=O)N3CCN(c4cccc(C)c4C)CC3)o2)cc1 (configuration not stated),79%
22,COc1ccccc1N1CCN(C(=O)CCn2cnc3onc(-c4ccc(F)cc4)c3c2=O)CC1,66%
23,Cc1ccc(CN(Cc2ccco2)C(=O)c2ccc(Cl)cc2Cl)cc1,53%
24,CN1CCN(C(=O)/C(=C/c2cccs2)NC(=O)c2cccs2)CC1,74%
25,CCN(CC)CCOC(=O)c1ccc(NC(=O)CCn2c(=O)oc3ccccc32)cc1,45% (active)
26,CSc1ncc2c(n1)-c1ccccc1N(Cc1ccc(Cl)cc1)S2(=O)=O,98%
27,COc1ccccc1-c1nc(SCC(=O)NCc2ccc(C)cc2)c2c(=O)n(C)c(=O)n(C)c2n1,69%
